Compound activity (PubChem BioAssay)
Many of the other results were omitted from the sample, so hits are more common in it than they were.
SKOV3 invasion: ovarian cancer metastasis inhibition, 3D TME model. SKOV3ip1-GFP adhesion/invasion on 3D omental model, fluorescence. Potency, µM (titrated, usually from 45.8 µM), for inactives: top-dose activity change, negative = inhibition, most hits filed as inhibitors. 46,000 tested, 0.1% active. AID 1963576;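 also: plate controls were DMSO wells for no effect and tomatine positive control wells for full effect; nearly all actives have a fitted effect of over 65% in size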
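Primary human omental fibroblast/mesothelial 3D culture pre-formed 48 h. SKOV3ip1-GFP cells added with compounds (0.36-46 umol/L), incubated 2 h RT/16 h 37 C, fixed; GFP cells quantified at 488/509 nm.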
NTMT1 inh: blocks human N-terminal methyltransferase 1 activity; Q9BV86; Potency, µM (series often up to 114 µM), without a hit: at the highest dose activity change, negative = inhibition, most hits filed as inhibitors; 59,000 tested, 2.5% active; NTMT1 MTase-Glo SAH luminescence, purified enzyme;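 also: plate controls were DMSO vehicle for no effect and no enzyme for full effect; nearly all actives have a fitted effect of over 65% in size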
Target sequence (Q9BV86 whole entry, looked up): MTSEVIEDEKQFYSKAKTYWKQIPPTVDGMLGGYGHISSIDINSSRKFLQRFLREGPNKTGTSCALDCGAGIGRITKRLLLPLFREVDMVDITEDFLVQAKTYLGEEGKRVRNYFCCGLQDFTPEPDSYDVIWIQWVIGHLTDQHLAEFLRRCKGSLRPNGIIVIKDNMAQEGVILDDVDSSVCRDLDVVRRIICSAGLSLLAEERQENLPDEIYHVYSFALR
p53null 32C tox: p53 null cell cytotoxicity, permissive temperature. Potency, µM (top dose mostly 46.1 µM), inactives show at the top dose activity change, negative = cytotoxicity, usual class: cytotoxic. AID 903. H1299-neo p53 null cells, ATP luminescence, 24 h, 32C. 55,000 tested, 0.62% active;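 also: 0% = DMSO only and -100% = full killing by 100 µM tamoxifen; nearly all actives have a fitted effect of over 55% in size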
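We seeded p53-null H1299-neo cells, incubated them overnight at 37C, and added compounds across a range up to 46 uM. After 24 hours at 32C, ATP reagent was applied for 20 min at room temperature and luminescence recorded.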
p53null 39C tox: kills p53 null cells at the nonpermissive temperature; Potency, µM (titrated, usually from 46.1 µM), for inactives: top-dose activity, negative = cell killing, usual class: cytotoxic; H1299 p53-null (neo) cells, 39C, ATPlite viability, 24 h; 55,000 tested, 0.97% active;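 also: 0% = DMSO only and -100% = full killing by 100 µM tamoxifen; nearly all actives have a fitted effect of over 50% in size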
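Cells seeded at 600/well, 37C overnight. Compound added (up to 46 uM), plates shifted to 39C for 24 hr. ATPlite added, luminescence read after 20 min at room temperature.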
* hit, by the source's call; i = inactive; ? = inconclusive; · = no result shown; ! = not active in a repeat; [ ] = dose if it differs, or a comment. Calls follow the shape of the dose curve; as a rule, active = well fitted curve in the direction sought with a large enough effect; inconclusive = small, poorly fitted or top-dose-only effect, or another doubt; inactive = no such curve, though single readings can be large; an effect the other way counts as inactive or inconclusive. Potency is read from the fitted curve at half-maximal effect.

SMILES	SKOV3 invasion	NTMT1 inh	p53null 32C tox	p53null 39C tox
CCNCCc1ccc(CN(CC)c2cc(OC)ccc2[C@@H]2CCc3cc(O)ccc3C2)cc1	·	44.7µM*	·	·
CCc1ccccc1Nc1nn2c(=O)c3ccc(C(=O)NCc4ccccc4OC)cc3nc2s1	-4.7%	-1.2%	7.3%	-13.5%
C=Cc1c(C)c2cc3[nH]c(cc4nc(cc5nc(cc1[nH]2)C(C)=C5CCC(=O)O)C(CCC(=O)O)=C4C)c(C)c3C=C	·	25.1µM*	·	·
CCS(=O)(=O)c1ncc(Cl)c(C(=O)N2CCN(c3cccc(Cl)c3)CC2)n1	i	-2.9%	?	3.16µM*
Cc1cc(N2CCN(c3cccc(C)c3C)CC2)n2cnnc2n1	i	89.1µM*	14.2%	6.4%
C[C@@H](C(=O)Nc1ccc(Cl)cc1)C1CCC(c2ccnc3ccc(F)cc23)CC1 (stereo partly drawn)	·	9.0%	·	·
CCCc1nn2c(C)c(-c3ccccc3)nc2s1	2.9%	-9.1%	7.94µM*	10µM*
CC(CCc1ccccc1)NC(=O)c1ccc(NC(=O)c2ccc(Cl)cc2Cl)cc1 (stereo not drawn)	·	·	-15.1%	·
Cc1cc(C)c(S(=O)(=O)NCCc2csc3nc(-c4ccc(Cl)cc4)nn23)c(C)c1	i	-1.6%	46.0%	20µM*
CC(C)(C)c1ccc(C(=O)Nc2ccc(C(=O)OCc3cc(=O)n4ccsc4n3)cc2)cc1	-8.9%	-21.6%	?	2µM*
Cc1cnc(-c2ccccc2C(C)C)nc1NCC1CCN(c2cccnc2)C1 (stereo not drawn)	·	-3.4%	·	·
COc1cccc(C(=O)Nc2cccc(-c3cn4ccsc4n3)c2)c1OC	-15.9%	14.2%	-28.8%	12.6µM*
COc1ccc(Cl)cc1C(=O)Nc1nc(-c2ccccc2)cs1	·	5.7%[57.5 µM]	·	·
Cn1cc(/C=C2\C(=O)Nc3cccnc32)c2ccccc21	·	44.7µM*	·	·
CCOC(=O)c1oc2c(c1C)-c1nn(Cc3ccc(Cl)cc3)cc1CC2	i	-13.7%	25.0%	21.4%
COc1ccc(-c2nnc(SC(C)C(=O)O)o2)cc1 (stereo not drawn)	i	2.5%	?	15.8µM*
N#Cc1cccc(CSc2nc3ncc(Br)cc3[nH]2)c1	·	-7.1%	·	·
Cc1ccc2[nH]cc(C(c3ccccc3)c3cccs3)c2c1 (stereo not drawn)	?	-10.6%	?	?
COc1ccc(C(=O)Nc2ccc(-c3nc4ccccc4[nH]3)cc2)cc1F	·	18.4%[57.5 µM]	·	·
COc1cccc(NC(=O)c2ccc3c(=O)n4nc(Nc5ccccc5OC)sc4nc3c2)c1	-7.3%	79.4µM*	5.1%	1.8%
CN(C)c1ccc(C2C=C(c3ccccc3)Nc3nnnn32)cc1 (stereo not drawn)	5.3%	-4.9%	?	7.94µM*
Cc1ccc(NC(=O)c2cc3ccccn3n2)cc1F	i	·	12.6µM*	?
N[C@H](Cc1ccccc1)C(=O)Nc1ccc(Cl)cc1C(=O)c1ccc[nH]1	·	28.2µM*	·	·
COc1c(NS(=O)(=O)c2ccc(C)cc2)cccc1C(=O)Nc1nc(-c2ccccc2)cs1	·	18.3%	·	·
CCOc1ccc2nc(N3CCN(C(=O)CS(=O)(=O)c4ccc(F)cc4)CC3)sc2c1	-8.6%	0.0%	10µM*	?
SMILES	SKOV3 invasion	NTMT1 inh	p53null 32C tox	p53null 39C tox
Cc1ccc(-n2ncc(C(=O)N3CCN(c4cccc(C)c4C)CC3)c2C2CCNCC2)c(C)c1	?	79.4µM*	11.0%	-10.0%
O=C(Nc1ccc2c(c1)CCC2)c1ccc(F)cc1	·	·	10µM*	-29.9%
Cc1csc(NC(=O)c2ccc3c(=O)n4c(nc3c2)CCCCC4)n1	·	·	·	-0.3%
COc1ccccc1NC(=O)CCCOc1cc(=O)n(C)c2ccccc12	-4.0%	-7.4%	-10.5%	-24.4%
C#CC1(O)CC[C@H]2[C@@H]3CCC4=CCCC[C@@H]4[C@H]3CC[C@@]21C (stereo partly drawn)	·	-8.5%[57.5 µM]	·	·
O=C(NCc1ccccc1)c1nc(S(=O)(=O)Cc2ccccc2)ncc1Cl	?	-1.3%	-14.4%	86.5%
Cc1ccc(Cl)cc1NC(=O)c1cc(-c2ccc3c(c2)OCCO3)on1	36.1%	-13.8%	?	?
Oc1cccc2cc(-c3ccccc3)cnc12	·	-1.0%[57.5 µM]	·	·
COCCCNC(=O)c1ccc2nc(CCc3ccccc3)oc2c1	0.2%	-0.3%	-12.8%	?
CCc1ccc(NC(=O)Nc2ccccc2OCc2cc(=O)n3ccccc3n2)cc1	-6.1%	?	?	2µM*
CCOc1ccc(CCNC(=O)c2cc3ccccc3n2C)cc1OCC	·	5.4%	·	·
Cc1ccccc1CCNC(=O)c1ccc2c(c1)nc1n2CCC(C)C1 (stereo not drawn)	i	-12.7%	10µM*	?
CCN1CCN(C(c2ccc(Cl)cc2)c2ccc(Cl)cc2)CC1	·	6.1%	·	·
O=C(Nc1cc(Cl)cc2c1[nH]c1cnccc12)c1cccnc1	-0.7%	17.8µM*!	·	·
CC(C)c1cc(-c2n[nH]c(=O)n2-c2ccc3c(ccn3C)c2)c(O)cc1O	6.1%	28.2µM*!	·	·
Cc1ccc2nc3sc(C(=O)N4CCN(C5CCN(C)CC5)CC4)cc3cc2c1	·	3.5%	·	·
O=C(CCc1ccccc1Br)NCCc1nc2ccccc2[nH]1	·	11.1%	·	·
NC(=O)c1ccccc1N/C=C/C(=O)c1cccs1	·	·	12.6µM*	11.2µM*
CCC(C)C(N)C1=NC(C(=O)N[C@@H](CC(C)C)C(=O)N[C@H](CCC(=O)O)C(=O)N[C@H](C(=O)N[C@H]2CCCCNC(=O)[C@H](CC(N)=O)NC(=O)[C@@H](CC(=O)O)NC(=O)[C@H](Cc3cnc[nH]3)NC(=O)[C@@H](Cc3ccccc3)NC(=O)[C@H]([C@@H](C)CC)NC(=O)[C@@H](CCCN)NC2=O)[C@@H](C)CC)CS1 (stereo partly drawn)	·	7.94µM*!	·	·
Cc1cc(N2CCC(C)CC2)nc2ccc(NC(=O)CCC(=O)N3CCN(c4cccc(C(F)(F)F)c4)CC3)cc12	-6.8%	-0.1%	-4.3%	10.7%
CCC(C)CCCCC(=O)N[C@@H](CCN)C(=O)NC(C(=O)N[C@H](CCN)C(=O)N[C@@H]1CCNC(=O)C([C@@H](C)O)NC(=O)[C@@H](CCN)NC(=O)[C@@H](CCN)NC(=O)[C@@H](CC(C)C)NC(=O)[C@H](Cc2ccccc2)NC(=O)[C@H](CCN)NC1=O)[C@@H](C)O (stereo partly drawn)	2.0%	?	·	·
Cc1ccc(/C=C/C(=O)Nc2ccc3nc(N4CCC(C)CC4)cc(C)c3c2)cc1	6.0%	89.1µM*	-5.2%	-11.4%
COc1ccccc1N1CCN(C(=O)CN2C(=O)COc3ccc(S(=O)(=O)N4CCC(C)CC4)cc32)CC1	i	-14.1%	10.3%	6.8%
